Source: PubChem BioAssay AID1259418 (Broad Institute, 2018)
Out of some 3,400 compounds screened, about 840 (25%) were called active. Inconclusive results (about 11%) are left out. A selection follows. Entries with a potency or affinity are not part of this list. A number with no mark means an inactive call.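 How the source made its calls: active means fitted half-maximal concentration of signal decrease at or below twice the sample's top tested concentration; inconclusive means flat curve between -70 and -30 percent, or poor fit; inactive means flat within 30 percent, signal rise, or potency above limit.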

Experiment: T. gondii growth inhibition with IFN-gamma, dose response, cell-based, ME49Luc, HeLa, luciferase, 72 h (AID 1259418)
Conditions: T. gondii ME49Luc in IFN-y HeLa, stronger effect = lower value, -100% = high-dose IFN-γ control wells; at 19.5 µM unless noted

Row | Compound | max activity
1 | CCC(C(=O)N1CCC2(CC1)Nc1ccc(C)c(C)c1-n1cccc12)c1ccccc1 (stereo not drawn) | 8.62% [at 2.6 µM]
2 | CCOC(=O)C1CCCN(C(=O)Cn2cccc2-c2nc(-c3ccc(C)cc3)cs2)C1 (stereo not drawn) | -28.8%
3 | CCOC(=O)C1CCN(C(=O)Cn2cccc2-c2nc(-c3ccc(C)cc3)cs2)CC1 | 11.7%
4 | CCN1CCCC1CNC(=O)Cn1cccc1-c1nc(-c2ccccc2)cs1 (stereo not drawn) | -11%
5 | Cc1ccc(-c2csc(-c3cccn3CC(=O)N3CCC(N4CCCCC4)CC3)n2)cc1 | 6.16% [at 0.16 µM]
6 | COCCN1CCc2nc(SCc3nc(-c4ccc(OC)c(OC)c4)oc3C)[nH]c(=O)c2C1 | 34.3% [at 10 µM]
7 | CN1C(=O)CCc2cc(NC(=O)c3cccs3)ccc21 | 71.4%
8 | Cc1ccc(C)c(NC(=O)N2CCN(Cc3nc(-c4ccccc4C)oc3C)CC2)c1 | 4.41% [at 2.6 µM]
9 | COc1cccc(C(=O)Nc2ccc(-c3nc(-c4cc(C)ccc4C)co3)cc2)c1 | 7.15% [at 0.16 µM]
10 | Cc1nnc(N2C[C@@H](Oc3ncccc3F)[C@@H]3OCCC[C@@H]32)s1 | 9.8%
11 | COc1ccc(-c2nc3c(s2)CN(S(=O)(=O)c2ccc(OC)cc2)CC3)cc1 | 12.4%
12 | COc1ccc(S(=O)(=O)N2CCc3nc(-c4ccc(C)cc4)sc3C2)cc1 | -4.65% [at 2.6 µM]
13 | COc1cccc(-c2nc3c(s2)CN(S(=O)(=O)c2ccc(C)c(C)c2)CC3)c1 | -17.2% [at 10 µM]
14 | COc1ccc(-c2nc3c(s2)CN(S(=O)(=O)c2ccc(C)cc2)CC3)cc1 | 9.64% [at 10 µM]
15 | Cc1ccc(C)c(-c2coc(-c3ccc(NC(=O)COc4ccc(F)cc4)cc3)n2)c1 | 15.1%
16 | N#Cc1ccc(S(=O)(=O)N2CCC(N3CCOCC3)CC2)cc1 | -17.4% [at 0.35 µM]
17 | CCc1ccccc1NC(=O)CN1CCC2(CC1)N=C(c1ccc(Cl)cc1)C(=O)N2 | 13%
18 | Cc1nc(-c2ccc(F)cc2)sc1-c1ccc(SCc2ccc(C(F)(F)F)cc2)nn1 | 6.62% [at 0.68 µM]
19 | COc1ccccc1NC(=O)CN1CCC2(CC1)N=C(c1ccc(F)cc1)C(=O)N2 | 11.3%
20 | Cc1oc(-c2ccccc2)nc1CN(c1ccccc1)S(=O)(=O)c1cccs1 | 8.04% [at 0.68 µM]
21 | Cc1ccc(-c2nc(CN(c3ccc(C)cc3)S(=O)(=O)c3cccs3)c(C)o2)cc1 | 12.6% [at 0.16 µM]
22 | Cc1ccc(N(Cc2nc(-c3ccc(OC(C)C)cc3)oc2C)S(=O)(=O)c2cccs2)cc1 | -11.4% [at 0.68 µM]
23 | COc1ccccc1-c1nc(CSc2nc3c(c(=O)[nH]2)CN(Cc2ccc(F)cc2)CC3)c(C)o1 | 38.6% [at 5 µM]
24 | Cc1ccc2c(c1C)-n1cccc1C1(CCN(C(=O)c3cccc(N(C)C)c3)CC1)N2 | -17.3% [at 0.35 µM]

Row | Compound | max activity
25 | COCCC(=O)N1C[C@H](OCc2ccccn2)[C@@H]2COC[C@@H]21 | 46.2%
26 | COc1ccc(CCC(=O)N2CCC[C@@H]2C(=O)NCCc2csc(-c3ccccc3)n2)cc1 | 15.9% [at 2.6 µM]
27 | COCCN1CCc2nc(SCc3nc(-c4ccc(C)cc4)oc3C)[nH]c(=O)c2C1 | -13.7% [at 2.6 µM]
28 | COc1ccc(-c2nc(Cn3nnc(-c4nc(-c5cccc(C(F)(F)F)c5)no4)c3C)c(C)o2)cc1 | -6.58% [at 5 µM]
29 | CCOc1ccc(NC(=O)Nc2ccc(-c3nc(-c4cccc(Br)c4)co3)cc2)cc1 | 4.75% [at 10 µM]
30 | COc1ccc(-c2nc(Nc3cc(F)ccc3F)c3ccccc3n2)cc1 | 38%
31 | COc1cccc(-c2nc3c(s2)CN(S(=O)(=O)c2ccc(F)cc2)CC3)c1 | 19.6%
32 | COc1ccc(-c2nc3c(s2)CN(S(=O)(=O)c2ccc(CC(C)C)cc2)CC3)cc1 | -5.7% [at 10 µM]
33 | CCOC(=O)C1CCC(CNC(=O)Nc2ccc(-c3nc(-c4cc(C)ccc4C)co3)cc2)CC1 (stereo not drawn) | 10.8% [at 0.16 µM]
34 | Cc1cc(C2CCCN2C(=O)Cn2nc(C(F)(F)F)cc2C)on1 (stereo not drawn) | 9.62% [at 0.16 µM]
35 | Cc1ccc(-c2coc(-c3ccc(NC(=O)NC4CCCC4)cc3)n2)c(C)c1 | 13.7%
36 | Cc1nc(OCC(=O)Nc2ccccc2F)c2ccccc2n1 | 19.1% [at 0.16 µM]
37 | COCCN1CCc2nc(SCc3nc(-c4cccc(C)c4)oc3C)[nH]c(=O)c2C1 | 12% [at 0.16 µM]
38 | CCN1CCn2c(-c3cccc(F)c3)cnc2C12CCN(c1ncccn1)CC2 | 40.4%
39 | Cc1ccc(C)c(NC(=O)CN2CCC3(CC2)N=C(c2cccc(F)c2)C(=O)N3)c1 | -32.1%
40 | COc1ccc(-c2nc(NC(C)c3ccccc3)c3ccccc3n2)cc1 (stereo not drawn) | 18.4% [at 5 µM]
41 | COc1ccc(C(=O)N2CCC3(CC2)Nc2ccc(C)c(C)c2-n2cccc23)c(OC)c1 | -29.7% [at 0.16 µM]
42 | Cc1ccc(C)c(-c2coc(-c3ccc(NC(=O)c4ccc(Br)o4)cc3)n2)c1 | 9.77% [at 10 µM]
43 | O=C(NCc1ccc(F)cc1F)c1cc(-c2cnc(N3CCCC3)nc2)cn1CC1CC1 | -11.3% [at 0.038 µM]
44 | COCCN1CCc2c(cnc(-c3cccnc3)c2C(=O)O)C1 | 17.7% [at 2.6 µM]
45 | CN1C(=O)CCc2cc(NC(=O)c3cccnc3)ccc21 | -16.3% [at 0.16 µM]
46 | COc1ncccc1NC(=O)c1cc(-c2cnc(N3CCCC3)nc2)cn1CC1CC1 | 6%
47 | COC(=O)[C@@H]1C[C@@H](N(C)C)CN1S(=O)(=O)c1c(C)ccc2nsnc12 | 25.5%
48 | Cc1ccc(-c2coc(-c3ccc(NC(=O)COc4ccc(F)cc4)cc3)n2)cc1 | -52.1% [at 0.68 µM]
